# Assay results taken from article PMC7862700, “An all-to-all approach to the identification of sequence-specific readers for epigenetic DNA modifications on cytosine”.
# Legend:
# Experiment in all cases: DAPPL (digital affinity profiling via proximity ligation, sequencing); 10 mM Tris-HCl pH 7.5, 50 mM NaCl, 1 mM DTT, 4% glycerol, room temperature, 30 min; GST-TFs on glutathione beads, 16-mer random dsDNA library, 0.1% formaldehyde crosslink after washing; high values mean tight binding
# FLI1 = molecular target: T1, FLI1 (Homo sapiens, UniProt Q01543 1-452); conditions: protein: recombinant; tags: N-terminal GST; dsDNA, one strand shown
# T1 sequence: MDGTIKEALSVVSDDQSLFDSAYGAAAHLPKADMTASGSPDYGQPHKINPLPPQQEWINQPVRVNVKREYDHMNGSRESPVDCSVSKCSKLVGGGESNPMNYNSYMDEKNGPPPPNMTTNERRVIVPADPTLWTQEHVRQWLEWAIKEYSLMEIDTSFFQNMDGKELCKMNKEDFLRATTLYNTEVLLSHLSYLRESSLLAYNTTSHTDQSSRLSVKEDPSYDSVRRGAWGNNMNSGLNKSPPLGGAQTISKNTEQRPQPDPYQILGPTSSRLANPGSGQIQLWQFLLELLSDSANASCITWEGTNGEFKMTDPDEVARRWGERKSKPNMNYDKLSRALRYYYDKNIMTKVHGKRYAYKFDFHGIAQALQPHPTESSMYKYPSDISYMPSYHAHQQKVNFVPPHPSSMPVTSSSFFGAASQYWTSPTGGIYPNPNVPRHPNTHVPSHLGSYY
# How it was run: (§1)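 Sequencing on an Illumina NextSeq500 followed washing, crosslinking with 0.1% formaldehyde, proximity ligation (BsaI/T4 ligase, 1 h, 37 °C) and PCR amplification of pools that had been incubated for 30 min at room temperature with 200 nmole of a random double-stranded 16-mer DNA library in Tris/NaCl/DTT/glycerol buffer. Each pool held DNA-barcoded human transcription factors, expressed in yeast as GST fusions and captured on glutathione beads, plus a tag-only sample. Binding signal is a hexamer's read frequency for a factor divided by its frequency in the tag-only sample.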
# ELK1 = molecular target: T2, ELK1 (Homo sapiens, UniProt P19419 1-428); conditions: protein: recombinant; tags: N-terminal GST; dsDNA, one strand shown
# T2 sequence: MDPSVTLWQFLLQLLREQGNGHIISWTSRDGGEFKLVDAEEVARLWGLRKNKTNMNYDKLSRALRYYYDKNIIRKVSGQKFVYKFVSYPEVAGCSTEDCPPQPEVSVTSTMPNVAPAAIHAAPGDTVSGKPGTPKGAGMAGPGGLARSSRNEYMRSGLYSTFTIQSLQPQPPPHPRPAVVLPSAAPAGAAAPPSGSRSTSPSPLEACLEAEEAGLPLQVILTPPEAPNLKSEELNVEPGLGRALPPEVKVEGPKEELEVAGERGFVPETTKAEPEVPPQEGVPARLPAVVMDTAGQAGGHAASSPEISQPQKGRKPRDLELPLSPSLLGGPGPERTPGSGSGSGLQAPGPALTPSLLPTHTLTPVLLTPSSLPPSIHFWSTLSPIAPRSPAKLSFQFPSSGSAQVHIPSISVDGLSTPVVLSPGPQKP
# How it was run: as §1
# GABPA = molecular target: T3, GABPA (Homo sapiens, UniProt Q06546 1-454); conditions: protein: recombinant; tags: N-terminal GST; dsDNA, one strand shown
# T3 sequence: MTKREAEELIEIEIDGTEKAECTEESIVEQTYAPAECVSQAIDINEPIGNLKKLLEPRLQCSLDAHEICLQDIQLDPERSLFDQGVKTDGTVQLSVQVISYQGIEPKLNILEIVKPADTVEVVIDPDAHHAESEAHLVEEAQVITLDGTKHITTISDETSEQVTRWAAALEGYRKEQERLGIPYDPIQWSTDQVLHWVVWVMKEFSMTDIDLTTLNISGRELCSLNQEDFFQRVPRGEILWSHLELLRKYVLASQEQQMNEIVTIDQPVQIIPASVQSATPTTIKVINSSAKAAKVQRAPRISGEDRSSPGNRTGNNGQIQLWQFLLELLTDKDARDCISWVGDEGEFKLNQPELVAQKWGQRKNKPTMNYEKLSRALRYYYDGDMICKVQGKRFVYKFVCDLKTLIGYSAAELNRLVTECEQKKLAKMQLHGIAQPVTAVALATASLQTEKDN
# How it was run: as §1
# ERG = molecular target: T4, ERG (Homo sapiens, UniProt P11308 1-479); conditions: protein: recombinant; tags: N-terminal GST; dsDNA, one strand shown
# T4 sequence: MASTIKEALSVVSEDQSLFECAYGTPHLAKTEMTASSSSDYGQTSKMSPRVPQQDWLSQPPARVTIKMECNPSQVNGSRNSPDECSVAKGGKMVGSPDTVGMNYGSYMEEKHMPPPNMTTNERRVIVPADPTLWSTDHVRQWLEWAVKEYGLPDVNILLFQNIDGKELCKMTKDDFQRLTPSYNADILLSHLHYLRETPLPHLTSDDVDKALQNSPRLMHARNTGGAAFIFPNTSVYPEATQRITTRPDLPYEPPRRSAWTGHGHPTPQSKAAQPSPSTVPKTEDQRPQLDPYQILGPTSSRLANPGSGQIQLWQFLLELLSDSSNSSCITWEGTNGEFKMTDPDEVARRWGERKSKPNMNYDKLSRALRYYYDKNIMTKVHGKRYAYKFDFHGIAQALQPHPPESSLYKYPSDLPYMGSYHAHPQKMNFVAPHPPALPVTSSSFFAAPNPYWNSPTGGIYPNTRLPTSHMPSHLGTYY
# How it was run: as §1
# ELF1 = ELF1 (Homo sapiens, UniProt P32519 1-619); conditions: protein: recombinant; tags: N-terminal GST; dsDNA, one strand shown
# Sequence of ELF1 (P32519 whole entry): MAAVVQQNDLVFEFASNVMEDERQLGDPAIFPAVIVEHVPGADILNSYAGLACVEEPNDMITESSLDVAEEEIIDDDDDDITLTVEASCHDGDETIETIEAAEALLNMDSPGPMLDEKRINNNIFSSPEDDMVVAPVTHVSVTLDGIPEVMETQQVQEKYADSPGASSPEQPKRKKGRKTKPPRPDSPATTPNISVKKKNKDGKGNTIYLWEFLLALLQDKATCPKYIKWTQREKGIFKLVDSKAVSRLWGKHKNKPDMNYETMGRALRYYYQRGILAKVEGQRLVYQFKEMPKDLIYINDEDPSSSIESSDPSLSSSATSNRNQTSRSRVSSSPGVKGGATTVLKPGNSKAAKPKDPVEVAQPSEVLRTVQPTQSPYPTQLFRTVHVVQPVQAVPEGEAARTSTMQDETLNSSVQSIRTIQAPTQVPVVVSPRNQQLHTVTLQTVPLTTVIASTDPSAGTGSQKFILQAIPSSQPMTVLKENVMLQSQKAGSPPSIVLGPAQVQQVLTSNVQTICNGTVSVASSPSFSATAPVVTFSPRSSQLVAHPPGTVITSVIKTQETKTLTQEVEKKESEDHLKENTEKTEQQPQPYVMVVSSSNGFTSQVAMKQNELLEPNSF
# How it was run: as §1
# EHF = molecular target: T5, EHF (Homo sapiens, UniProt Q9NZC4 1-300); conditions: protein: recombinant; tags: N-terminal GST; dsDNA, one strand shown
# T5 sequence: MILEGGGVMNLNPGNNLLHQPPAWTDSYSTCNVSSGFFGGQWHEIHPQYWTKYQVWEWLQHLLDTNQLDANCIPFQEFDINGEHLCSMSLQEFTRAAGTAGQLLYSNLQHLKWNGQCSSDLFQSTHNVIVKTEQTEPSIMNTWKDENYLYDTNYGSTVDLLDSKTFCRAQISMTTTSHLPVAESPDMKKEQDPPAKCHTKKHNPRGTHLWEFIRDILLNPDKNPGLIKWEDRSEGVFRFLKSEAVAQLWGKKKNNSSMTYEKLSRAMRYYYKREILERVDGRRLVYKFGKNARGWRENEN
# How it was run: as §1
# SPI1 = SPI1 (Homo sapiens, UniProt P17947 1-270); conditions: protein: recombinant; tags: N-terminal GST; dsDNA, one strand shown
# How it was run: as §1
# SPIB = SPIB (Homo sapiens, UniProt Q01892 1-262); conditions: protein: recombinant; tags: N-terminal GST; dsDNA, one strand shown
# Sequence of SPIB (Q01892 whole entry): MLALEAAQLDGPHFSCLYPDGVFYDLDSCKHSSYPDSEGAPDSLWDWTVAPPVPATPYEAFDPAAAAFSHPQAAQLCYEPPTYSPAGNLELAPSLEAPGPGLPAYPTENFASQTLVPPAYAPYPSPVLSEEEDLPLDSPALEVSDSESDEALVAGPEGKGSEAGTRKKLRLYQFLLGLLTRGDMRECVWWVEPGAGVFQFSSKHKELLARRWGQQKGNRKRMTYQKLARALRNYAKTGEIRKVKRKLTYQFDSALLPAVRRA
# How it was run: as §1
# ELK3 = molecular target: T6, ELK3 (Homo sapiens, UniProt P41970 1-407); conditions: protein: recombinant; tags: N-terminal GST; dsDNA, one strand shown
# T6 sequence: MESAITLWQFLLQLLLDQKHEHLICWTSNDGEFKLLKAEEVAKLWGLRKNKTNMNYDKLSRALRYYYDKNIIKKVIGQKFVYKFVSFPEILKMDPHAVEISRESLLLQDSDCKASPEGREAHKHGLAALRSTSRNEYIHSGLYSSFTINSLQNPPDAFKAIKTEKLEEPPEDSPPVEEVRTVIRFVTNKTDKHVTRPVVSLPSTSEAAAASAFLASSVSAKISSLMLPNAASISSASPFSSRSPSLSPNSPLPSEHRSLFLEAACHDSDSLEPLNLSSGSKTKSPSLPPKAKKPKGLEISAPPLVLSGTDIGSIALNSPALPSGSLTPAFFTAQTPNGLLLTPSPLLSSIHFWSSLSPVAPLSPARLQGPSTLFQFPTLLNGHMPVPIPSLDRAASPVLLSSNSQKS
# How it was run: as §1
# FEV = molecular target: T7, FEV (Homo sapiens, UniProt Q99581 1-238); conditions: protein: recombinant; tags: N-terminal GST; dsDNA, one strand shown
# T7 sequence: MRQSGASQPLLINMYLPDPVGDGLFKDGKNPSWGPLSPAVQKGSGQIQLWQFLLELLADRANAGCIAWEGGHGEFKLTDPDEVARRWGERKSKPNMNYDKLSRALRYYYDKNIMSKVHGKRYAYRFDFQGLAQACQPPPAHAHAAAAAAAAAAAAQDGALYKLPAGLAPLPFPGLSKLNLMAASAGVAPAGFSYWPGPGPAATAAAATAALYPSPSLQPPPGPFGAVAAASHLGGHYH
# How it was run: as §1
# ETV5 = ETV5 (Homo sapiens, UniProt P41161 1-510); conditions: protein: recombinant; tags: N-terminal GST; dsDNA, one strand shown
# Sequence of ETV5 (P41161 whole entry): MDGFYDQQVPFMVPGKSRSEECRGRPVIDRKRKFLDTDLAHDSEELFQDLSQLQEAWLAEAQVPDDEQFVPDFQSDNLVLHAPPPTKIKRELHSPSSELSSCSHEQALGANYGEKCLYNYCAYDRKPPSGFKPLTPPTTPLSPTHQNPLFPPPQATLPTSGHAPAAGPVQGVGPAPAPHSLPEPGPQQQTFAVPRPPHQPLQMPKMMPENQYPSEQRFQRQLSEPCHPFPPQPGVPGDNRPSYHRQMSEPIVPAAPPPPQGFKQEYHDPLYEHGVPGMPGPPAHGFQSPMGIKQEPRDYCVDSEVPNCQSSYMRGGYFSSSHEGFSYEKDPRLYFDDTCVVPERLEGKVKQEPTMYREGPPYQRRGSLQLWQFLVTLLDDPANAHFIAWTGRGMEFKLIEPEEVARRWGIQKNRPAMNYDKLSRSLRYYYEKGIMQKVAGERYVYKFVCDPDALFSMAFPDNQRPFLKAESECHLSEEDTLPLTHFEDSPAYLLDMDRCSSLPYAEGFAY
# How it was run: as §1
# HSF1 = HSF1 (Homo sapiens, UniProt Q00613 1-529); conditions: protein: recombinant; tags: N-terminal GST; chain copies: 3; dsDNA, one strand shown
# Sequence of HSF1 (Q00613 whole entry): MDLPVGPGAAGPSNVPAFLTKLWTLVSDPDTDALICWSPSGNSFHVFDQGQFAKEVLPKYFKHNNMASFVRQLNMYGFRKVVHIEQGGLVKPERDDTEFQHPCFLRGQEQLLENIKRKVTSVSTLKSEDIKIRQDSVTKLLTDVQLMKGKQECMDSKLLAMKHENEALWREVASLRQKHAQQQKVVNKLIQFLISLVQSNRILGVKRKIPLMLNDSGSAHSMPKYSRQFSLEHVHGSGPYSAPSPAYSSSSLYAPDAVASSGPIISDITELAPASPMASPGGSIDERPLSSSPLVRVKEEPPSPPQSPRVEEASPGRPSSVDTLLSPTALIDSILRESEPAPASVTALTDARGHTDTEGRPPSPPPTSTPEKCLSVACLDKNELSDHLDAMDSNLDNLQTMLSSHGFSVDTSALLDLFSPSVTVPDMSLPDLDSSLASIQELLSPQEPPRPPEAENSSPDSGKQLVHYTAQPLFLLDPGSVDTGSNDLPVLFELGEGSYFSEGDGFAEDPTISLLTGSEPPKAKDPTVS
# How it was run: as §1
# SPIC = molecular target: T8, SPIC (Homo sapiens, UniProt Q8N5J4 1-248); conditions: protein: recombinant; tags: N-terminal GST; dsDNA, one strand shown
# T8 sequence: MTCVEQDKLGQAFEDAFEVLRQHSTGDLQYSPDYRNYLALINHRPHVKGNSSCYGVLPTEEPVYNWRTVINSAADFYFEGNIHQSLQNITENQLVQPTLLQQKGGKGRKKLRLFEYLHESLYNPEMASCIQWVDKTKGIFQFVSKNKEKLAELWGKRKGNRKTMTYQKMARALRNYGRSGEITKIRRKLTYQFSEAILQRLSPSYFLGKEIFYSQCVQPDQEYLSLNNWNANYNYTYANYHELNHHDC
# How it was run: as §1
# ELF4 = ELF4 (Homo sapiens, UniProt Q99607 1-663); conditions: protein: recombinant; tags: N-terminal GST; dsDNA, one strand shown
# Sequence of ELF4 (Q99607 whole entry): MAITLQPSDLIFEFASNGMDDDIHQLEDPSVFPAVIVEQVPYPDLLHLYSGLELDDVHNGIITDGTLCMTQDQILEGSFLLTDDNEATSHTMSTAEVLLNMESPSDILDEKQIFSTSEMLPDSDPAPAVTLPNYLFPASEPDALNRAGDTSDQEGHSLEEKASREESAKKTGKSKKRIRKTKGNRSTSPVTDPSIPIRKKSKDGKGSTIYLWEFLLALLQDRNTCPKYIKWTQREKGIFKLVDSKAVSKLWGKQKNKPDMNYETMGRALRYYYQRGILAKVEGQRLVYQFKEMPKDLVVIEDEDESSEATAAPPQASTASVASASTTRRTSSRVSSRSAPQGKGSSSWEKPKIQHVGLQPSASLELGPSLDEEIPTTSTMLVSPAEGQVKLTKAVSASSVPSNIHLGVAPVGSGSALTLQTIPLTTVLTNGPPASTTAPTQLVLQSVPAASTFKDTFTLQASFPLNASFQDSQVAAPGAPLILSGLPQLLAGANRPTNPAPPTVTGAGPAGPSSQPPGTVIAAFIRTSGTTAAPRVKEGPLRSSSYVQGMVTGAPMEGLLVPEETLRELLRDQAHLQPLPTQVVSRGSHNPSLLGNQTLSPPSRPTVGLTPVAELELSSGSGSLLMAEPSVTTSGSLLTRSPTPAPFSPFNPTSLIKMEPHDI
# How it was run: as §1
# ELK4 = molecular target: T9, ELK4 (Homo sapiens, UniProt P28324-2 1-405); conditions: protein: recombinant; tags: N-terminal GST; dsDNA, one strand shown
# T9 sequence: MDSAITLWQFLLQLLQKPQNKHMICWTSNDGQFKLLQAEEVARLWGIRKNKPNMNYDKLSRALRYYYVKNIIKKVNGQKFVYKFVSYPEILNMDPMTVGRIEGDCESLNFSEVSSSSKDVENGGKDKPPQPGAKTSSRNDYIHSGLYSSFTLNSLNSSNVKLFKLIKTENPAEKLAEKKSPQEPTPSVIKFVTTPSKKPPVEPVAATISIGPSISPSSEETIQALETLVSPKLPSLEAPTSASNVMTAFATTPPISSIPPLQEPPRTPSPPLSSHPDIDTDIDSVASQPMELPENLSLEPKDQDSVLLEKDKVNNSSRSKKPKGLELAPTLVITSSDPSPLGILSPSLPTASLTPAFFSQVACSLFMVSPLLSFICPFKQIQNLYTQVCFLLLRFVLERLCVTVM
# How it was run: as §1
# ETV2 = molecular target: T10, ETV2 (Homo sapiens, UniProt O00321 1-342); conditions: protein: recombinant; tags: N-terminal GST; dsDNA, one strand shown
# T10 sequence: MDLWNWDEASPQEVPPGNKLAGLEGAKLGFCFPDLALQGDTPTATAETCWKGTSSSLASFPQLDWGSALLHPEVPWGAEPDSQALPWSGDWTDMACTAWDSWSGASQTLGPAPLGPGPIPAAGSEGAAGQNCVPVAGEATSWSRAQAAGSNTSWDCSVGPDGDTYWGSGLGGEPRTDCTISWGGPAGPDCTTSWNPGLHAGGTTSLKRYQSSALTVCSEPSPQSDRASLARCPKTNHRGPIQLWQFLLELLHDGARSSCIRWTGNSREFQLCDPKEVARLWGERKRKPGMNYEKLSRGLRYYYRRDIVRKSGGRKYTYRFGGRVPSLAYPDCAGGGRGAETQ
# How it was run: as §1
# ELF3 = molecular target: T11, ELF3 (Homo sapiens, UniProt P78545 1-371); conditions: protein: recombinant; tags: N-terminal GST; dsDNA, one strand shown
# T11 sequence: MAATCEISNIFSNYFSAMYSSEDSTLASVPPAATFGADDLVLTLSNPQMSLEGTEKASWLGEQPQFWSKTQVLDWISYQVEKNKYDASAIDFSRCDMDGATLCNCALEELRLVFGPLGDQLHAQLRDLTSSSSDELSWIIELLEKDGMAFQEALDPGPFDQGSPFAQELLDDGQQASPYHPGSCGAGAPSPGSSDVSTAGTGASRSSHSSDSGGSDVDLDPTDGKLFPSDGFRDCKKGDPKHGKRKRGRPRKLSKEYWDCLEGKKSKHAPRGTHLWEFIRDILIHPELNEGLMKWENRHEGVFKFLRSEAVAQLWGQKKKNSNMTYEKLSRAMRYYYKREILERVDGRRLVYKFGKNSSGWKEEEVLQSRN
# How it was run: as §1
# CRX = CRX (Homo sapiens, UniProt O43186 1-299); conditions: protein: recombinant; tags: N-terminal GST; dsDNA, one strand shown
# Sequence of CRX (O43186 whole entry): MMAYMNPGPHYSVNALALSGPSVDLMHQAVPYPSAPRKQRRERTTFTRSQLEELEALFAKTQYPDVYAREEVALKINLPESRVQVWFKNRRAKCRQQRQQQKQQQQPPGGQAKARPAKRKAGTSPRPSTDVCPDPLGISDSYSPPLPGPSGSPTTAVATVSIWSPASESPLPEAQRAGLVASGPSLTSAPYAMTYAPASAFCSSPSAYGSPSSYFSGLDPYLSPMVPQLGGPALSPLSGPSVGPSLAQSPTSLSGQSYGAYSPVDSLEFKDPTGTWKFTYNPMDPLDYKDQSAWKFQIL
# How it was run: as §1
# ETV1 = ETV1 (Homo sapiens, UniProt P50549 1-477); conditions: protein: recombinant; tags: N-terminal GST; dsDNA, one strand shown
# Sequence of ETV1 (P50549 whole entry): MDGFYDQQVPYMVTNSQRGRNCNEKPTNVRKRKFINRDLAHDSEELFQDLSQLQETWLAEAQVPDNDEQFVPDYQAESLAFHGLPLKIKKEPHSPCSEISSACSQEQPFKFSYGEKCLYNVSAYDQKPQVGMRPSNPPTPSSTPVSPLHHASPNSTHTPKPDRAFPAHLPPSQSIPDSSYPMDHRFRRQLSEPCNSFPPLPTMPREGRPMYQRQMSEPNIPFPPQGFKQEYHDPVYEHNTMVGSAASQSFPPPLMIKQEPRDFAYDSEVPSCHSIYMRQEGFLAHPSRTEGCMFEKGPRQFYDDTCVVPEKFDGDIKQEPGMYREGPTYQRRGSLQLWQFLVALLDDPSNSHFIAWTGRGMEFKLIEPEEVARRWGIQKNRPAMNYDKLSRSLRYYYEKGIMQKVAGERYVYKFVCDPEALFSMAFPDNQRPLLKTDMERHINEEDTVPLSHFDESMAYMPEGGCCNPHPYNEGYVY
# How it was run: as §1
sequence,measurement,setting,value
GATGTT,binding signal,FLI1,"1.28 fold enrichment (6-mer frequency, TF over GST control)"
same,binding signal,ELK1,"1.34 fold enrichment (6-mer frequency, TF over GST control)"
same,binding signal,GABPA,"1.27 fold enrichment (6-mer frequency, TF over GST control)"
same,binding signal,ERG,"1.28 fold enrichment (6-mer frequency, TF over GST control)"
same,binding signal,ELF1,"1.25 fold enrichment (6-mer frequency, TF over GST control)"
same,binding signal,EHF,"1.32 fold enrichment (6-mer frequency, TF over GST control)"
same,binding signal,SPI1,"1.25 fold enrichment (6-mer frequency, TF over GST control)"
same,binding signal,SPIB,"1.2 fold enrichment (6-mer frequency, TF over GST control)"
same,binding signal,ELK3,"1.22 fold enrichment (6-mer frequency, TF over GST control)"
same,binding signal,FEV,"1.22 fold enrichment (6-mer frequency, TF over GST control)"
same,binding signal,ETV5,"1.31 fold enrichment (6-mer frequency, TF over GST control)"
same,binding signal,HSF1,"1.18 fold enrichment (6-mer frequency, TF over GST control)"
same,binding signal,SPIC,"1.39 fold enrichment (6-mer frequency, TF over GST control)"
same,binding signal,ELF4,"1.22 fold enrichment (6-mer frequency, TF over GST control)"
same,binding signal,ELK4,"1.16 fold enrichment (6-mer frequency, TF over GST control)"
same,binding signal,ETV2,"1.21 fold enrichment (6-mer frequency, TF over GST control)"
same,binding signal,ELF3,"1.22 fold enrichment (6-mer frequency, TF over GST control)"
same,binding signal,CRX,"1.08 fold enrichment (6-mer frequency, TF over GST control)"
same,binding signal,ETV1,"1.25 fold enrichment (6-mer frequency, TF over GST control)"
